Most compounds without a hit are left out; they make up all but 9.2% or so of the library.
HPGD block: blocks human HPGD enzyme activity; P15428; purified HPGD, NADH fluorescence kinetic, PGE2 substrate; Potency, µM, for the others: top-dose activity change, negative = inhibition, most hits filed as inhibitors; 150,000 tested, 4.3% active; also: % is scaled to controls: 0 for no effect and ±100 for the full control effect
Target sequence (P15428 whole entry, looked up): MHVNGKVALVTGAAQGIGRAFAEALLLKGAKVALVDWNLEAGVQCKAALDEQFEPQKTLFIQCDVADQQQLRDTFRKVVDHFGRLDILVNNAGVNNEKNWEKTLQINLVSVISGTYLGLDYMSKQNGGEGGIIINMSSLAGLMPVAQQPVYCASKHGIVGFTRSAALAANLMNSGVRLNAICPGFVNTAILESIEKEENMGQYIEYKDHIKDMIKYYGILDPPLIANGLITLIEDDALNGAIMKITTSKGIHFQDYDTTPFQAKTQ
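NADH formation kinetics: reaction with 30 uM PGE2 and 1 mM NAD+ (final), 20 nM enzyme, Tris-HCl pH 8 with Tween 20, after 15 min compound preincubation at room temperature. Fluorescence change, last versus first of five reads.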
HTT cytoprotect: cytoprotection in Huntington HTT-Q103 PC12 cell model; Potency, µM (titrated, usually from 56.4 µM), inactives show cytoprotection (ATP increase), usual class: activators; PC12 HTT-Q103 induced, cytoprotection, ATP luminescence, 40 h; 230,000 tested, 0.14% active; AID 1471; active = well fitted curve in the direction sought with a large enough effect; inconclusive = small, poorly fitted or top-dose-only effect, or another doubt; inactive = no such curve, though single readings can be large; an effect the other way counts as inactive or inconclusive; also: % of control where 0% means no effect; nearly all actives have a fitted effect of over 45% in size
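Quantitative HTS on tebufenozide-induced (100 nM) PC12 cells expressing HTTQ103 exon 1–GFP; compounds tested as a concentration series; survival measured via cellular ATP.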
JMJD2E inh: inhibitors of human JMJD2E histone demethylase. B2RXH2. JMJD2E catalytic domain, FDH-coupled NADH fluorescence (FDH is formaldehyde dehydrogenase). Potency, µM (top dose mostly 57.1 µM), inactives show at the highest dose activity change, negative = inhibition, hits mostly inhibitors. 230,000 tested, 1.6% active. AID 2147;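 also: 0% = wells with enzyme and -100% = buffer wells without enzyme; nearly all actives have a fitted effect of over 50% in size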
ALDH1A1 inh: ALDH1A1 (human) enzyme inhibition. P00352. Purified ALDH1A1, NADH fluorescence, propionaldehyde substrate. Potency, µM (titrated, usually from 75.3 µM), for the others: at the top dose activity, negative = inhibition, most hits filed as inhibitors. 220,000 tested, 7.3% active. AID 1030;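 also: plate controls were no enzyme wells and a reference inhibitor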
Target sequence (P00352 whole entry, looked up): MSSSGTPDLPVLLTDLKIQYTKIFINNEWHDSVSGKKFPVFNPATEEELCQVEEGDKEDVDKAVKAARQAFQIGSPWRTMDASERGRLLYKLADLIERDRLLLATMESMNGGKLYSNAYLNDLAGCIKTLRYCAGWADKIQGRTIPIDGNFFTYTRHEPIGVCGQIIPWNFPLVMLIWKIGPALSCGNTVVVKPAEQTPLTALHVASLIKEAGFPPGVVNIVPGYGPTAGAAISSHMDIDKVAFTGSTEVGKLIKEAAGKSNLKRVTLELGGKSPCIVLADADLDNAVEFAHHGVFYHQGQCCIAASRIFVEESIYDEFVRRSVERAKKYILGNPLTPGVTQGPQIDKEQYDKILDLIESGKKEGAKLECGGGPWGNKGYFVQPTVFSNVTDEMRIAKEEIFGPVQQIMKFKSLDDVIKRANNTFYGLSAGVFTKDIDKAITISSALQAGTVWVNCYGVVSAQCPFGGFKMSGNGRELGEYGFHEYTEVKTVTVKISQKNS
Lamin A splicing: changes lamin A minigene splicing in HeLa cells | 200,000 tested, 0.01% active | Potency, µM (doses to about 46.1 µM), for the others: top-dose ratio change, negative = inhibition, usual class: inhibitors | HeLa LMNA splicing GFP/RFP minigene ratio, 48 h; active = well fitted inhibition curve with a large enough effect in the signal ratio, with a control signal flat, not every such curve was filed as active; inconclusive = small, poorly fitted or top-dose-only effect, or effect the other way, or a change in a side signal; the % refers to the signal ratio; also: % is scaled to controls: 0 for no effect and ±100 for the full control effect
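S3 HeLa stable clones carrying a lamin A-EGFP splicing minigene plus DsRed2 were seeded at 600 cells/well in Opti-MEM with 2% FBS, pin-dosed and incubated 48 h at 37°C. Acumen cytometry (488 nm) gave the GFP/RFP total-intensity ratio.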
HttQ103 aggreg: inhibitors of mutant huntingtin aggregate formation in PC12 cells; PC12 HttQ103-GFP aggregates, Acumen cytometry, 40 h; Potency, µM (doses to about 46.1 µM), without a hit: at the highest dose activity change, negative = inhibition, actives largely listed as inhibitors; 220,000 tested, 1.1% active; active = well fitted curve in the direction sought with a large enough effect; inconclusive = small, poorly fitted or top-dose-only effect, or another doubt; inactive = no such curve, though single readings can be large; an effect the other way counts as inactive or inconclusive; also: % is scaled to controls: 0 for no effect and ±100 for the full control effect; nearly all actives have a fitted effect of over 60% in size
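Compounds (qHTS titration) were added to PC12 cells expressing an ecdysone-driven HTT exon 1 Q103–GFP fusion after induction with 100 nM tebufenozide. Aggregate formation was measured as GFP objects in cell lysates.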
* = called active by the depositor; ! = repeats disagree; [ ] = another dose, or the depositor's remark. Unless noted, calls follow the shape of the dose curve; as a rule, active = well fitted inhibition curve with a large enough effect (not every such curve was filed as active); inconclusive = small, poorly fitted or top-dose-only effect, or another doubt; inactive = no such curve, though single readings can be large or run the other way. Potency is read from the fitted curve at half-maximal effect.

For CC(C)CN=C(N)N=C(N)N the results were HPGD block -3.5%, HTT cytoprotect 20.2%[10 µM] and ALDH1A1 inh 9.1%[13.5 µM].
CCOc1ccc(OCC)c(Nc2cc(C)nc3nc(C)nn23)c1 was read as HPGD block 0.501µM*, HTT cytoprotect -16.4%, JMJD2E inh 0.0%, ALDH1A1 inh 2.7%, Lamin A splicing -10.7% and HttQ103 aggreg 1.1%.
`CCCN1C(=O)/C(=C/c2cc(C)n(C)c2C)SC1=Nc1ccc(OCC)cc1` gave HPGD block -10.9%, HTT cytoprotect -23.2%, JMJD2E inh 4.1%, ALDH1A1 inh 3.16µM*, Lamin A splicing 0.0% and HttQ103 aggreg 8.4%.
For O=C(c1ccccc1)N1CCN(C(=S)NCc2ccc3c(c2)OCO3)CC1 the results were HPGD block 31.6µM*, HTT cytoprotect 4.5%[10 µM], JMJD2E inh 1.8%, ALDH1A1 inh 17.8µM*, Lamin A splicing inconclusive and HttQ103 aggreg -21.5%.
`COc1ccc(CCNC(=O)C(=O)Nc2ccc3c(c2)OCO3)cc1OC` gave HTT cytoprotect -24.1%, JMJD2E inh 5.6%, ALDH1A1 inh -2.5%, Lamin A splicing 7.3%[46 µM] and HttQ103 aggreg -21.1%.
Screening Cc1cc(C)cc(NC(=S)NN)c1 returned HTT cytoprotect 4.6%, JMJD2E inh 0.8%, ALDH1A1 inh -15.5%, Lamin A splicing 4.5%[46 µM] and HttQ103 aggreg -6.1%.
`COC(=O)C1=C(C(=O)OC)[C@@H]2N(Cc3ccccc3)c3ccccc3[C@@]23C[C@@H](C(=O)OC)N(S(=O)(=O)c2ccc(Br)cc2)C3=N1` gave HPGD block -8.3%, HTT cytoprotect -4.1%[10 µM], JMJD2E inh 2.8%[11.4 µM], ALDH1A1 inh -2.4%[13.5 µM] and Lamin A splicing inconclusive.
Screening COc1cccc(C(=O)CC2c3c(c(Br)c4c(c3OC)OCO4)CCN2C)c1 (stereo unspecified) returned HPGD block inconclusive, HTT cytoprotect -33.8%, JMJD2E inh -2.6% and ALDH1A1 inh 7.94µM*.
`c1ccc(C[C@@H](Nc2cccnc2)c2ccccc2)cc1` gave HPGD block -1.1%, HTT cytoprotect 10.5%[10 µM] and ALDH1A1 inh 8.1%[13.5 µM].
Screening O=C(CCCC(=O)N1CCc2ccccc21)N1CCc2ccccc21 returned HPGD block -8.0%, HTT cytoprotect -6.9%, JMJD2E inh -0.8%, ALDH1A1 inh 9.7%, Lamin A splicing 3.0% and HttQ103 aggreg 0.2%.
`N#Cc1nccnc1S(=O)(=O)c1cccs1` gave HTT cytoprotect -22.5%[10 µM], JMJD2E inh -14.9%, ALDH1A1 inh 0.447µM*, Lamin A splicing inconclusive and HttQ103 aggreg -38.6%[9.22 µM].
Screening COc1cc(NC(=O)c2nnn(Cc3ccc(SC)cc3)c2N)cc(OC)c1 returned HPGD block -14.0%, HTT cytoprotect 4.3%, JMJD2E inh 9.2%, ALDH1A1 inh 7.94µM*, Lamin A splicing -1.8% and HttQ103 aggreg -3.8%.
`O=S(=O)(O)c1ccccc1` gave HPGD block -6.0%, HTT cytoprotect -48.7% and ALDH1A1 inh -7.5%.
`CCCc1nc(SC)[nH]c(=O)c1C` gave HTT cytoprotect 20.8%[10 µM], JMJD2E inh 2.9% and HttQ103 aggreg 16.4%[9.22 µM].
Screening C[C@H](CO)NC(=O)[C@H](C)[C@H]1C[C@]1(C)[C@H](NC(=O)OCc1ccccc1)c1ccccc1 returned HPGD block -2.0%, HTT cytoprotect -41.1%, JMJD2E inh -5.4%, ALDH1A1 inh 22.4µM*, Lamin A splicing -2.3% and HttQ103 aggreg 3.5%.
`Cc1ncc(CO)c(/C=N/NC(=S)Nc2ccc(C(C)C)cc2)c1O` gave HTT cytoprotect 3.9%[10 µM], JMJD2E inh inconclusive and HttQ103 aggreg -25.6%[9.22 µM].
`O=[N+]([O-])c1cc(F)c(N2CCOCC2)cc1N1CCCCC1` gave HPGD block -3.9%, HTT cytoprotect -9.6%, JMJD2E inh 3.7%, ALDH1A1 inh 14.1µM*, Lamin A splicing 12.9% and HttQ103 aggreg -7.4%.
Screening COc1cc2c(cc1NC(=O)CSc1nnc(COc3ccc(Cl)cc3)n1C)oc1ccccc12 returned HPGD block -12.9%, HTT cytoprotect -55.7%, JMJD2E inh -13.7%, ALDH1A1 inh 9.6%, Lamin A splicing -1.3% and HttQ103 aggreg -25.1%.
NCCOc1ccc(C23CC4CC(CC(C4)C2)C3)cc1 was read as HTT cytoprotect -2.1%[10 µM], JMJD2E inh -5.6%, ALDH1A1 inh 22.4µM*, Lamin A splicing inconclusive and HttQ103 aggreg -10.2%.
For Cc1nc(N=Nc2cc(S(=O)(=O)O)ccc2S(=O)(=O)O)c(COP(=O)(O)O)c(C=O)c1O the results were HPGD block inconclusive, HTT cytoprotect -4.9%, JMJD2E inh inconclusive and ALDH1A1 inh 1.5%.
O=C(CSc1nc2c(cnn2-c2ccccc2)c(=O)[nH]1)N1N=C(c2cccs2)CC1c1ccc(F)cc1 (stereo unspecified) was read as HPGD block inconclusive, JMJD2E inh 3.98µM*, ALDH1A1 inh inconclusive, Lamin A splicing -0.3% and HttQ103 aggreg -6.8%.
`NC(=O)C1c2ccccc2CCc2ccccc21` gave HTT cytoprotect inconclusive and HttQ103 aggreg 33.7%.
Screening Cc1ccc(CNC(=O)CC(C)CC2=NS(=O)(=O)c3ccccc3N2)cc1 (stereo unspecified) returned Lamin A splicing 14.6%[46 µM].
Screening CN(C)CCOc1ncnc2c1oc1ccccc12 returned HPGD block -0.7%, HTT cytoprotect 15.1%, JMJD2E inh 4.6%, ALDH1A1 inh 10.0%, Lamin A splicing 1.1% and HttQ103 aggreg inconclusive.
For COc1ccccc1-n1c(SCC(=O)NC2CCCC2)nc2cccnc21 the results were HPGD block 14.1µM*, HTT cytoprotect -7.6%[10 µM], JMJD2E inh 3.4%, ALDH1A1 inh -2.7%, Lamin A splicing -1.2% and HttQ103 aggreg 16.5%.
For CCOC(=O)C1CCCN(C2CC(=O)N(c3ccccc3)C2=O)C1 (stereo unspecified) the results were HTT cytoprotect -6.2%, JMJD2E inh 2.5%, ALDH1A1 inh inconclusive, Lamin A splicing inconclusive and HttQ103 aggreg 15.2%.
`COc1cc(C2NC(=S)NC(c3ccccc3)=C2C(C)=O)cc(Br)c1OCC(N)=O` (stereo unspecified) gave HTT cytoprotect -9.9%, JMJD2E inh -13.9%, ALDH1A1 inh 14.1µM*, Lamin A splicing -16.5%[46 µM] and HttQ103 aggreg -1.3%[9.22 µM].
Screening Clc1ccc(-n2nnc(-c3nccs3)n2)cc1Cl returned HTT cytoprotect -15.6%[10 µM], JMJD2E inh 12.6µM*, ALDH1A1 inh 25.1µM* and HttQ103 aggreg 8.6%[9.22 µM].
O=C(OC1CCOC1=O)c1ccc(N2CCCC2)c([N+](=O)[O-])c1 (stereo unspecified) was read as HTT cytoprotect 27.8%[10 µM], JMJD2E inh -16.2%, ALDH1A1 inh 14.1µM*, Lamin A splicing 12.1%[46 µM] and HttQ103 aggreg 15.6%.
Screening Cn1ccnc1/C(=N\NC(=O)c1ccccc1)c1cccc([N+](=O)[O-])c1 returned HTT cytoprotect -7.0%, JMJD2E inh -5.2%, ALDH1A1 inh inconclusive, Lamin A splicing inconclusive and HttQ103 aggreg -8.1%.
